Measurements taken from PubChem BioAssay (Tox21).
Records with an inconclusive call do not appear. Activity calls are given as the source filed them. Unless noted, calls come from the whole dose curve; as a rule, active = well fitted curve in the direction sought with a large enough effect in the repeat runs; inconclusive = weak or mixed curves; inactive = no such curve, though single readings can be large; an effect the other way counts as inactive or inconclusive.

Columns and labels:
[1] = target: Thyrotropin receptor (Homo sapiens) (UniProt P16473); assay: qHTS assay to identify small molecule antagonists of the thyroid stimulating hormone receptor (TSHR) signaling pathway (AID 1259385; calls by dose curve; note: nearly all actives have a fitted effect of over 20% in size)
Outline: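 TSHR-HEK293 cells were plated and held 18 h at 37C/5% CO2, then given compound plus Ro20-1724 and stimulated with TSH at 1.5 ng/mL final. After 30 min at room temperature, cAMP was detected with cAMP-d2/anti-cAMP-cryptate (1 h) by fluorescence.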

[2] = qHTS assay to identify small molecule agonists of the estrogen receptor alpha (ER-alpha) signaling pathway in the presence of an antagonist - cell viability counter screen (AID 1259386);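 note: series mostly up to about 92 µM; cells exposed to compounds for 22 h at 37 °C before the viability read; nearly all actives have a fitted effect of over 30% in size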
Outline: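 Fluorescent CellTiter-Fluor viability signal from VM7Luc4E2 cells, with the reagent added during the final hour of a 22hr compound exposure at 37C in the presence of 10.0nM ICI-182,780.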

[3] = target: Progesterone receptor (Homo sapiens) (UniProt P06401); assay: qHTS assay to identify small molecule antagonists of the progesterone receptor (PR) signaling pathway (AID 1346795; active = well fitted inhibition curve with a large enough effect in the signal ratio in the repeat runs, not every such curve was filed as active; the % refers to the signal ratio)
Outline: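 After 6 hr plating at 37C in 2% stripped-serum medium, PR-UAS-bla HEK293T cells got compounds, then 1 nM R5020. Sixteen hours later, LiveBLAzer substrate was applied for 2 hr at room temperature and fluorescence was recorded.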

[4] = qHTS assay to identify small molecule antagonists of the progesterone receptor (PR) signaling pathway - cell viability counter screen (AID 1346798); note: series mostly up to about 92 µM; nearly all actives have a fitted effect of over 50% in size
Outline: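 Viability was determined by ATP-based luminescence (CellTiter-Glo) in PR-UAS-bla HEK293T cells cultured in 2% charcoal-stripped serum and incubated 16 hr with compounds under R5020 stimulation.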

[5] = qHTS assay to identify small molecule agonists of the progesterone receptor (PR) signaling pathway - cell viability counter screen (AID 1346799; calls by dose curve; note: nearly all actives have a fitted effect of over 45% in size)
Outline: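 Viability was scored by ATP luminescence (CellTiter-Glo, 30 min, room temperature) in the same wells used for the reporter readout, after 16 hr compound exposure of PR-UAS-bla HEK293T cells.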

[6] = qHTS assay to identify small molecule antagonists of the TGF-beta/Smad signaling pathway - cell viability counter screen (AID 1346824); note: nearly all actives have a fitted effect of over 50% in size
Outline: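 SBE-bla HEK 293T cells were plated overnight at 37 C, then given compounds in DMSO plus TGF-beta1 (added as 0.25 ng/mL solution) for 5 hr. After the bla read, CellTiter-Glo was added to the same wells and luminescence read after 30 min at room temperature.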

[7] = qHTS assay to identify small molecule agonists of the TGF-beta/Smad signaling pathway - cell viability counter screen (AID 1346829); note: top concentration of the series differs between compounds; nearly all actives have a fitted effect of over 45% in size
Outline: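 CellTiter-Glo luminescence readout; SBE-bla HEK 293T cells, overnight plating, compound 5 hr at 37 C/5% CO2, then bla substrate 2 hr RT, then CellTiter-Glo 30 min RT.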

[8] = qHTS assay to identify small molecule agonists of the TGF-beta/Smad signaling pathway (AID 1346859; active = well fitted activation curve with a large enough effect in the signal ratio in the repeat runs, not every such curve was filed as active; the % refers to the signal ratio; note: series mostly up to about 77 µM)
Outline: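 Dual-wavelength fluorescence (460/530 nm emission) quantified beta-lactamase expression under the Smad binding element in HEK 293T cells following 5 hr compound treatment at 37 C.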

[9] = target: Thyrotropin-releasing hormone receptor (Homo sapiens) (UniProt P34981); assay: qHTS assay to identify small molecule antagonists of the thyrotropin-releasing hormone receptor (TRHR) signaling pathway (AID 1346877; active = well fitted inhibition curve with a large enough effect in the repeat runs, not every such curve was filed as active; note: series mostly up to about 51 µM)
Outline: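 In this cell-based calcium flux format, HEK293 cells expressing TRHR received test compound for 5 min before the agonist TRH (1 nM final). Dye loading lasted 2 h at 37 °C.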

[10] = target: Thyrotropin-releasing hormone receptor (Homo sapiens) (UniProt P34981); assay: qHTS assay to identify small molecule agonists of the thyrotropin-releasing hormone receptor (TRHR) signaling pathway (AID 1346891; calls by dose curve; note: series mostly up to about 58 µM)
Outline: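 Kinetic fluorescence (3 min, 1 s intervals) reported intracellular calcium after compound transfer onto TRHR-Hek293 cells pre-loaded with dye for 2 h at 37 °C.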

[11] = Human pregnane X receptor (PXR) small molecule agonists, qHTS cell viability counter screen (AID 1346977); note: nearly all actives have a fitted effect of over 50% in size
Outline: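 HepG2 cells stably carrying the PXR-Luc reporter are cultured with 5% charcoal-stripped FBS and treated with compounds for 24hr. CellTiter-Fluor is added at 23hr and fluorescence is read after 1hr.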

[12] = Caspase-3/7 induction in HepG2 cells by small molecules, qHTS assay (AID 1346978); note: nearly all actives have a fitted effect of over 15% in size
Outline: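 Wild-type HepG2 cells (2,000/well) were settled 5 h at 37 C, 5% CO2, then exposed to compounds in DMSO for 17 h. Caspase-3/7 activity was read by luminescence 30 min after adding Caspase-Glo 3/7 reagent at room temperature.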

[13] = Caspase-3/7 induction in CHO-K1 cells by small molecules, qHTS cell viability counter screen (AID 1346979); note: nearly all actives have a fitted effect of over 35% in size
Outline: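 Seeding: 1,500 CHO-K1 cells/well. Rest: 5hr, 37C. Treatment: compounds in DMSO, 16hr. Read: CellTiter-Fluor, 1hr, fluorescence.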

[14] = Caspase-3/7 induction in CHO-K1 cells by small molecules, qHTS assay (AID 1346980); note: nearly all actives have a fitted effect of over 15% in size
Outline: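 Wild-type cells were seeded at 1,500 per well and settled 5 hr at 37 C, 5% CO2, then exposed to DMSO-dissolved compounds for 17 hr. Caspase-Glo 3/7 reagent was added, and luminescence was read after 30min at room temperature.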

[15] = Caspase-3/7 induction in HepG2 cells by small molecules, qHTS cell viability counter screen (AID 1346981); note: series mostly up to about 92 µM; nearly all actives have a fitted effect of over 30% in size
Outline: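 Counter screen for cytotoxicity: HepG2 exposed 16 hr to compounds, then CellTiter-Fluor viability signal (fluorescence, 1 hr reagent incubation).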

[16] = target: Nuclear receptor subfamily 1 group I member 2 (Rattus norvegicus) (UniProt Q9R1A7); assay: Rat pregnane X receptor (rPXR) activation by small molecules, qHTS assay (AID 1346983); conditions: rPXR luciferase reporter cells, One-Glo luminescence, 24 h; hits give high values; note: nearly all actives have a fitted effect of over 20% in size
Outline: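 Cell-based rPXR luciferase reporter assay, 2,000 cells per well, rested 5hr at 37 C before compound addition in DMSO, then 24 hr at 37 C. One-Glo reagent was added and luminescence read after 30 min at room temperature.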

[17] = target: Nuclear receptor subfamily 1 group I member 2 (Homo sapiens) (UniProt O75469); assay: CYP3A4 induction through human pregnane X receptor (PXR) by small molecules, qHTS assay (AID 1346984); note: nearly all actives have a fitted effect of over 40% in size
Outline: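 DPX-2 reporter cells; 24h cpd, 37C; Luciferin-IPA 3uM final x3h; One-Glo 30 min RT; lumi read.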

[18] = target: Nuclear receptor subfamily 1 group I member 2 (Homo sapiens) (UniProt O75469); assay: Human pregnane X receptor (PXR) activation by small molecules, qHTS assay (AID 1346985); note: nearly all actives have a fitted effect of over 40% in size
Outline: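 DPX-2 cells (HepG2 co-transfected with a PXR response element and a CYP3A4-promoter luciferase construct) were seeded at 2,000 per well, rested 5 hr at 37C, then exposed to DMSO-dissolved compounds for 24 hr. Activation was read as luciferase luminescence.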

[19] = target: Nuclear receptor subfamily 1 group I member 2 (Homo sapiens) (UniProt O75469); assay: Human pregnane X receptor (PXR) small molecule agonists, qHTS assay (AID 1346982); note: nearly all actives have a fitted effect of over 35% in size
Outline: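 Luminescence (ONE-Glo, 30 min RT) after 24 hr compound exposure of PXR-Luc HepG2 cells; cells rested 5 hr post-plating in 5% charcoal-stripped FBS medium.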
% is set by controls: 0 for no effect and ±100 for the full control effect.

Nuclear receptor subfamily 1 group I member 2 (Homo sapiens), sequence (O75469 whole entry, looked up): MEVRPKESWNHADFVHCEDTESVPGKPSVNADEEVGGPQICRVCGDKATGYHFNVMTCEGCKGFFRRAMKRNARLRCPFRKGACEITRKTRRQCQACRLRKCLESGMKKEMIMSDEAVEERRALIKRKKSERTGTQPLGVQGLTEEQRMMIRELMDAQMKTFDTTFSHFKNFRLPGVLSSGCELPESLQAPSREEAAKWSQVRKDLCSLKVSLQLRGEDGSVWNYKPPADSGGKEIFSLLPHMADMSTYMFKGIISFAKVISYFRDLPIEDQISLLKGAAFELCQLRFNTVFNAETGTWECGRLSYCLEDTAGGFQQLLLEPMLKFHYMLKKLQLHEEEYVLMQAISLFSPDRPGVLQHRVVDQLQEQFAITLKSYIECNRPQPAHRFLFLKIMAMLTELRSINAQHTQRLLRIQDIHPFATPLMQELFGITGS
Progesterone receptor (Homo sapiens), sequence (P06401 whole entry, looked up): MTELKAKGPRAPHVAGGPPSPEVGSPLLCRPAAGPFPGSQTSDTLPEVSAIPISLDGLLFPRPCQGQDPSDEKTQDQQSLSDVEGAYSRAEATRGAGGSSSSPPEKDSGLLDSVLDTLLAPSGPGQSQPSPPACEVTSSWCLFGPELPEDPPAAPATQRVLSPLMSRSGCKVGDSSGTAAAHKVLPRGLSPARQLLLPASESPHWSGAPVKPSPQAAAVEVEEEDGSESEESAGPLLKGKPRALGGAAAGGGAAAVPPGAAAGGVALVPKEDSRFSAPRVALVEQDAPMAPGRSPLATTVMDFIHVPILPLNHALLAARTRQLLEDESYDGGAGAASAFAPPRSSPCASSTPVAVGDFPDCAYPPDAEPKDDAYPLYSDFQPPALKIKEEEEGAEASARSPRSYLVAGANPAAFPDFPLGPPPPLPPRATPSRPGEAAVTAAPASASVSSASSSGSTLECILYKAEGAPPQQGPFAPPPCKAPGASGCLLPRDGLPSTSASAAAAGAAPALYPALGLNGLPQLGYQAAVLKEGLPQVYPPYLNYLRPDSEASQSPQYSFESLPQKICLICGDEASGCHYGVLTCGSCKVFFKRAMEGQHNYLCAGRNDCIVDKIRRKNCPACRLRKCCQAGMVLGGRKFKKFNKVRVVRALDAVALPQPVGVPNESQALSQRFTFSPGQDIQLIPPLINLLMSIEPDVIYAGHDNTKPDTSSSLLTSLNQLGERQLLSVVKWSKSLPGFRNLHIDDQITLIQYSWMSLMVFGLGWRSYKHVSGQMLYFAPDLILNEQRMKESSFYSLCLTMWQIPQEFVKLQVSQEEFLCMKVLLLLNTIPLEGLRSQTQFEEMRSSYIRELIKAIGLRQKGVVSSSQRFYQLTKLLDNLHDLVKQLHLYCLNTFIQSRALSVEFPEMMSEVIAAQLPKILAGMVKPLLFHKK
Thyrotropin receptor (Homo sapiens), sequence (P16473 whole entry, looked up): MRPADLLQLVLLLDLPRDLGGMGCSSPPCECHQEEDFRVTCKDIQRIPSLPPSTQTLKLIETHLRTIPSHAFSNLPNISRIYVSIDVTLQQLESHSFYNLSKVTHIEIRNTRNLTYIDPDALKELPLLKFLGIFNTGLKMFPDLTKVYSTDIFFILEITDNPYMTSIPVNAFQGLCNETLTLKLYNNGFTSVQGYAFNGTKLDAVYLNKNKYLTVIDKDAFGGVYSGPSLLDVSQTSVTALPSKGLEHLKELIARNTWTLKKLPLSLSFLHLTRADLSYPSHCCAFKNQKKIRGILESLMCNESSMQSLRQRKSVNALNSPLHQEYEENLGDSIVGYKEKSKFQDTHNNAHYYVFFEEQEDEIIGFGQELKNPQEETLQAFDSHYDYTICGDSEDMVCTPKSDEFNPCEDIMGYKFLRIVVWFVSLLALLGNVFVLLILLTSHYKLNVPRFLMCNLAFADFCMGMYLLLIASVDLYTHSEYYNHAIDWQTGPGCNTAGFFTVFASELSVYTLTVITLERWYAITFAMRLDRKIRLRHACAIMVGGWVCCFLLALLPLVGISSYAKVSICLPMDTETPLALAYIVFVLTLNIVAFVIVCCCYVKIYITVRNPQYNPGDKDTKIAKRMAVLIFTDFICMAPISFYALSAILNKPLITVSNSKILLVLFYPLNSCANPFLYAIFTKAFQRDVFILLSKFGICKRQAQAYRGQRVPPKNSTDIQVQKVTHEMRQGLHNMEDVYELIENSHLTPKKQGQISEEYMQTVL
Nuclear receptor subfamily 1 group I member 2 (Rattus norvegicus), sequence (Q9R1A7 whole entry, looked up): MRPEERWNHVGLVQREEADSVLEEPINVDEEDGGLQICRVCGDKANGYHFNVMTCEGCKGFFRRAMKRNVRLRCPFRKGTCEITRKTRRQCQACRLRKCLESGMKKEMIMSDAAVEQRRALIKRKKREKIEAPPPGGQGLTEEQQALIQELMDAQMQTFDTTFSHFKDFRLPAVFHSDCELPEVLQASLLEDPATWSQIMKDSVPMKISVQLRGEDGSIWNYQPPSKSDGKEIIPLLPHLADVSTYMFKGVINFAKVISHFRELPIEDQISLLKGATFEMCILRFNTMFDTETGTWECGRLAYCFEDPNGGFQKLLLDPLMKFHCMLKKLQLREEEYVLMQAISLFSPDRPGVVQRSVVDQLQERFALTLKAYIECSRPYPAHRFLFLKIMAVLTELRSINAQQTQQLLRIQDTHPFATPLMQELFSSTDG
Thyrotropin-releasing hormone receptor (Homo sapiens), sequence (P34981 whole entry, looked up): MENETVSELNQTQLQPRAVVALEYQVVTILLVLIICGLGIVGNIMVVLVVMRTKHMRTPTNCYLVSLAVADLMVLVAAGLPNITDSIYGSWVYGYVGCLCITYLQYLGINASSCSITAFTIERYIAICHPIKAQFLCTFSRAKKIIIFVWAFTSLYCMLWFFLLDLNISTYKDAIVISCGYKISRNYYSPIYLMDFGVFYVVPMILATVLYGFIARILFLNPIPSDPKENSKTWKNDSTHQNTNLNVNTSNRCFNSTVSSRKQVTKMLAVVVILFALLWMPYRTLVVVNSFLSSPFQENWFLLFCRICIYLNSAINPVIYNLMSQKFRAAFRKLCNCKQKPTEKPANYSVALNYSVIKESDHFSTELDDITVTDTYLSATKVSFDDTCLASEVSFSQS

CCOC(=O)c1c(C)n(C)c2ccc(O)cc12
inactive: Potency [1] | Potency [2] | Potency [3] | Potency [4] | Potency [5] | Potency [6] | outcome [7] | outcome [8] | outcome [9] | outcome [10] | Potency [11] | Potency [12] | Potency [13] | outcome [14] | Potency [15] | max activation [16] -1.63% | Potency [17] | Potency [18]

C[C@@H]1CCN(C(=O)[C@H](CCCN=C(N)N)NS(=O)(=O)c2cccc3c2NC[C@H](C)C3)[C@@H](C(=O)O)C1
inactive: Potency [1] | Potency [2] | Potency [3] | Potency [4] | Potency [6] | outcome [7] | outcome [8] | outcome [9] | outcome [10] | Potency [11] | Potency [12] | Potency [13] | outcome [14] | Potency [15] | Potency [19] | max activation [16] -0.172% | Potency [17] | Potency [18]

Nc1c[n+](N2CCOCC2)no1
inactive: Potency [1] | Potency [2] | Potency [3] | Potency [4] | Potency [5] | Potency [6] | outcome [7] | outcome [8] | outcome [9] | outcome [10] | Potency [11] | Potency [12] | Potency [13] | outcome [14] | Potency [15] | Potency [19]

c1ccc(CC2=NCCN2)cc1
inactive: Potency [1] | Potency [2] | Potency [3] | Potency [4] | Potency [5] | Potency [6] | outcome [7] | outcome [8] | outcome [9] | outcome [10] | Potency [11] | Potency [12] | Potency [13] | outcome [14] | Potency [15] | Potency [19] | max activation [16] -1.57% | Potency [17] | Potency [18]

C=C1CC[C@H]2C[C@@H]1C2(C)C
inactive: Potency [1] | Potency [2] | Potency [4] | Potency [5] | Potency [6] | outcome [7] | outcome [8] | outcome [9] | outcome [10] | Potency [12] | Potency [13] | outcome [14] | Potency [15] | Potency [19]

CCOc1ccc(C(=O)OCCN(CC)CC)cc1
inactive: Potency [1] | Potency [2] | Potency [4] | Potency [5] | Potency [6] | outcome [7] | outcome [8] | Potency [11] | Potency [12] | Potency [13] | outcome [14] | Potency [15] | Potency [19] | max activation [16] -2.52% | Potency [17] | Potency [18]

NS(=O)(=O)c1cc(C(=O)O)cc(N2CCCC2)c1Oc1ccccc1
inactive: Potency [1] | Potency [2] | Potency [3] | Potency [4] | Potency [6] | outcome [7] | outcome [8] | outcome [9] | outcome [10] | Potency [11] | Potency [12] | Potency [13] | outcome [14] | Potency [15] | Potency [19] | max activation [16] 1.61% | Potency [17] | Potency [18]
